The values below come from the supplement of paper PMC9794691.

The subject of test [1] is H1975. Nature of the test: area under confluence curve of compound monotherapy; compare to DMSO control AUC of the same experiment (AUC (confluence x time, arbitrary)). The settings on record: 1000 nM; DMSO control AUC in same experiment: 20657. A digest of the protocol: (§1)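 Test compound alone was added at one dose (1 uM, or the highest with <50% parental inhibition) to adenocarcinoma lines seeded the previous day at 20,000–30,000 cells/well in 48-well plates with RPMI 1640 and 10% FBS at 37 °C and 5% CO2. The drug was refreshed with PBS washes every 3–4 days, and cultures were left drug-free from the DTP stage (10–21 days) while IncuCyte tracked confluence until wells given only an EGFR inhibitor regrew. Area under the confluence curve was obtained in Prism, as a median of triplicates where run, and compared against vehicle from the same experiment.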

Test [2] has as its system HCC2279. The test is described as above. The settings on record: 1000 nM; DMSO control AUC in same experiment: 9426. A digest of the protocol: as §1
Test [3] relates to HCC2935. Described as above. The conditions noted are these: 1000 nM; DMSO control AUC in same experiment: 13875. A digest of the protocol: as §1
For test [4], the system named is HCC4006. The test is described as above. The conditions noted are these: 1000 nM; DMSO control AUC in same experiment: 16638. A digest of the protocol: as §1
Test [5] has as its system HCC827. Described as above. The settings on record: 1000 nM; DMSO control AUC in same experiment: 27404. A digest of the protocol:
as §1

Test [6] relates to II-18. The description is as above. The settings on record: 1000 nM; DMSO control AUC in same experiment: 18482. A digest of the protocol: as §1
For test [7], the system named is H1975. Briefly: area under confluence curve of osimertinib + compound combination regimen (DTP regrowth); compare to osimertinib-only DTP control AUC of the same experiment (AUC (confluence x time, arbitrary)). A digest of the protocol: (§2)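 The area under the IncuCyte confluence–time curve, calculated in Prism and taken as the median of triplicates where available, is the value reported. It was measured in EGFR-mutant NSCLC lines that received the EGFR inhibitor either alone, followed by a test compound, or together with a fixed-dose test compound until the persister stage (10–21 days) and then drug-free medium. Medium was refreshed every 3–4 days until the inhibitor-only wells were confluent again.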

Test [8] deals with HCC2279. The test is described as above. A digest of the protocol: as §2
For test [9], the system named is HCC2935. The test is described as above. A digest of the protocol:
as §2

Test [10] concerns HCC4006. Described as above. A digest of the protocol: as §2
The test system of test [11] is HCC827. The test is described as above. A digest of the protocol: as §2
Test [12] deals with II-18. Described as above. A digest of the protocol:
as §2

In test [13] the test system is PC9. The description is as above. The conditions noted are these: test compound dose 100 nM, DMSO control AUC in same experiment: 44384. A digest of the protocol: as §2

Consider `CCn1nc(C2CCN(C(=O)CCO)CC2)nc1-c1cnc(N)c(-c2nnc(C(C)(C)C)o2)n1`, for which the “area under confluence curve” value in test [1] came out at 18200; in test [2], 11400; in [3], 11700; in test [4], 17000; in test [5], 27500; in test [6], 14200.
Take `CCN1CCN(Cc2ccc(Nc3ncc(F)c(-c4cc(F)c5nc(C)n(C(C)C)c5c4)n3)nc2)CC1` [Abemaciclib] + C=CC(=O)Nc1cc(Nc2nccc(-c3cn(C)c4ccccc34)n2)c(OC)cc1N(C)CCN(C)C [osimertinib]: the “area under confluence curve” value in test [7] (test compound dose 100 nM, dosing schedule: sequential, osimertinib-only DTP control AUC in same experiment: 12533, DMSO control AUC in same experiment: 14522) is 8980; in test [7] (test compound dose 100 nM, dosing schedule: upfront, osimertinib-only DTP control AUC in same experiment: 18969, DMSO control AUC in same experiment: 14522), 5060; in test [8] (test compound dose 100 nM, dosing schedule: sequential, osimertinib-only DTP control AUC in same experiment: 5698, DMSO control AUC in same experiment: 27284) it was 4410; in [8] (test compound dose 100 nM, dosing schedule: upfront, osimertinib-only DTP control AUC in same experiment: 30623, DMSO control AUC in same experiment: 27284), 12700; in test [9] (test compound dose 100 nM, dosing schedule: sequential, osimertinib-only DTP control AUC in same experiment: 9121, DMSO control AUC in same experiment: 11459), 4760; in test [9] (test compound dose 100 nM, dosing schedule: upfront, osimertinib-only DTP control AUC in same experiment: 12748, DMSO control AUC in same experiment: 11459), 9300. The “area under confluence curve” value came to 8540 in test [10] (test compound dose 100 nM, dosing schedule: sequential, osimertinib-only DTP control AUC in same experiment: 14882, DMSO control AUC in same experiment: 10921); 4990 in test [10] (test compound dose 100 nM, dosing schedule: upfront, osimertinib-only DTP control AUC in same experiment: 18913, DMSO control AUC in same experiment: 10921); 6450 in test [11] (test compound dose 100 nM, dosing schedule: sequential, osimertinib-only DTP control AUC in same experiment: 18675, DMSO control AUC in same experiment: 48895); 7890 in test [11] (test compound dose 100 nM, dosing schedule: upfront, osimertinib-only DTP control AUC in same experiment: 25542, DMSO control AUC in same experiment: 48895); 1010 in test [12] (test compound dose 100 nM, dosing schedule: sequential, osimertinib-only DTP control AUC in same experiment: 3520, DMSO control AUC in same experiment: 13556); 2540 in [12] (test compound dose 100 nM, dosing schedule: upfront, osimertinib-only DTP control AUC in same experiment: 6532, DMSO control AUC in same experiment: 13556).
For the compound `COc1nnc2ccc(N3CCC(c4ccc(OCCN5CCN(C)C(=O)[C@H]5C)cc4)CC3)nn12` + C=CC(=O)Nc1cc(Nc2nccc(-c3cn(C)c4ccccc34)n2)c(OC)cc1N(C)CCN(C)C [osimertinib], the “area under confluence curve” value in test [7] (test compound dose 300 nM, dosing schedule: sequential, osimertinib-only DTP control AUC in same experiment: 12533, DMSO control AUC in same experiment: 14522) was found to be 3520; in test [7] (test compound dose 300 nM, dosing schedule: upfront, osimertinib-only DTP control AUC in same experiment: 18969, DMSO control AUC in same experiment: 14522), 15900; in test [8] (test compound dose 300 nM, dosing schedule: sequential, osimertinib-only DTP control AUC in same experiment: 5698, DMSO control AUC in same experiment: 27284), 2470; in test [8] (test compound dose 300 nM, dosing schedule: upfront, osimertinib-only DTP control AUC in same experiment: 30623, DMSO control AUC in same experiment: 27284) it was 13900; in [9] (test compound dose 300 nM, dosing schedule: sequential, osimertinib-only DTP control AUC in same experiment: 9121, DMSO control AUC in same experiment: 11459) it was 2580; in [9] (test compound dose 300 nM, dosing schedule: upfront, osimertinib-only DTP control AUC in same experiment: 12748, DMSO control AUC in same experiment: 11459), 4310. The “area under confluence curve” value in test [10] (test compound dose 30 nM, dosing schedule: sequential, osimertinib-only DTP control AUC in same experiment: 14882, DMSO control AUC in same experiment: 10921) stood at 6680; in [10] (test compound dose 30 nM, dosing schedule: upfront, osimertinib-only DTP control AUC in same experiment: 18913, DMSO control AUC in same experiment: 10921) it was 5730; in test [11] (test compound dose 300 nM, dosing schedule: sequential, osimertinib-only DTP control AUC in same experiment: 18675, DMSO control AUC in same experiment: 48895) it was 4180; in [11] (test compound dose 300 nM, dosing schedule: upfront, osimertinib-only DTP control AUC in same experiment: 25542, DMSO control AUC in same experiment: 48895), 12300; in [12] (test compound dose 30 nM, dosing schedule: sequential, osimertinib-only DTP control AUC in same experiment: 16416, DMSO control AUC in same experiment: 18996), 4370; in test [12] (test compound dose 30 nM, dosing schedule: upfront, osimertinib-only DTP control AUC in same experiment: 18996, DMSO control AUC in same experiment: 18996), 14400.
Consider `O=C(NC[C@H](O)CN1CCc2ccccc2C1)c1ccnc(NC2CCC2)c1` + C=CC(=O)Nc1cc(Nc2nccc(-c3cn(C)c4ccccc34)n2)c(OC)cc1N(C)CCN(C)C [osimertinib], for which the “area under confluence curve” value turned out to be 14900 in test [7] (test compound dose 300 nM, dosing schedule: sequential, osimertinib-only DTP control AUC in same experiment: 15943, DMSO control AUC in same experiment: 20657); 25700 in [7] (test compound dose 300 nM, dosing schedule: upfront, osimertinib-only DTP control AUC in same experiment: 27804, DMSO control AUC in same experiment: 20657); 8560 in test [8] (test compound dose 300 nM, dosing schedule: sequential, osimertinib-only DTP control AUC in same experiment: 15997, DMSO control AUC in same experiment: 40085); 8330 in [8] (test compound dose 300 nM, dosing schedule: upfront, osimertinib-only DTP control AUC in same experiment: 28057, DMSO control AUC in same experiment: 40085); 8090 in test [9] (test compound dose 300 nM, dosing schedule: sequential, osimertinib-only DTP control AUC in same experiment: 7139, DMSO control AUC in same experiment: 15413); 16100 in test [9] (test compound dose 300 nM, dosing schedule: upfront, osimertinib-only DTP control AUC in same experiment: 19044, DMSO control AUC in same experiment: 15413). The “area under confluence curve” value in test [10] (test compound dose 300 nM, dosing schedule: sequential, osimertinib-only DTP control AUC in same experiment: 14882, DMSO control AUC in same experiment: 10921) turned out to be 9080; in test [10] (test compound dose 300 nM, dosing schedule: upfront, osimertinib-only DTP control AUC in same experiment: 18913, DMSO control AUC in same experiment: 10921) it was 6670; in test [11] (test compound dose 300 nM, dosing schedule: sequential, osimertinib-only DTP control AUC in same experiment: 5666, DMSO control AUC in same experiment: 43928), 5240; in test [11] (test compound dose 300 nM, dosing schedule: upfront, osimertinib-only DTP control AUC in same experiment: 19044, DMSO control AUC in same experiment: 43928), 24000; in [12] (test compound dose 300 nM, dosing schedule: sequential, osimertinib-only DTP control AUC in same experiment: 21122, DMSO control AUC in same experiment: 7080) it was 18800; in test [12] (test compound dose 300 nM, dosing schedule: upfront, osimertinib-only DTP control AUC in same experiment: 22894, DMSO control AUC in same experiment: 7080) it was 6900. For the same compound, the “area under confluence curve” value came out at 979 in test [13] (dosing schedule: sequential, osimertinib-only DTP control AUC in same experiment: 12891) and 3800 in test [13] (dosing schedule: upfront, osimertinib-only DTP control AUC in same experiment: 16570).
`O=C(c1cc(Cc2n[nH]c(=O)c3ccccc23)ccc1F)N1CCN(C(=O)C2CC2)CC1` [Olaparib] + C=CC(=O)Nc1cc(Nc2nccc(-c3cn(C)c4ccccc34)n2)c(OC)cc1N(C)CCN(C)C [osimertinib]: the “area under confluence curve” value in test [7] (test compound dose 1000 nM, dosing schedule: sequential, osimertinib-only DTP control AUC in same experiment: 22968, DMSO control AUC in same experiment: 15857) worked out at 19500; in test [7] (test compound dose 1000 nM, dosing schedule: upfront, osimertinib-only DTP control AUC in same experiment: 27164, DMSO control AUC in same experiment: 15857), 21000; in [8] (test compound dose 1000 nM, dosing schedule: sequential, osimertinib-only DTP control AUC in same experiment: 26096, DMSO control AUC in same experiment: 14404) it was 23100; in test [8] (test compound dose 1000 nM, dosing schedule: upfront, osimertinib-only DTP control AUC in same experiment: 33120, DMSO control AUC in same experiment: 14404), 29800; in test [9] (test compound dose 1000 nM, dosing schedule: sequential, osimertinib-only DTP control AUC in same experiment: 22314, DMSO control AUC in same experiment: 19215), 20700; in test [9] (test compound dose 1000 nM, dosing schedule: upfront, osimertinib-only DTP control AUC in same experiment: 29846, DMSO control AUC in same experiment: 19215), 26000. The “area under confluence curve” value in [10] (test compound dose 1000 nM, dosing schedule: sequential, osimertinib-only DTP control AUC in same experiment: 12791, DMSO control AUC in same experiment: 18415) stood at 11700; in [10] (test compound dose 1000 nM, dosing schedule: upfront, osimertinib-only DTP control AUC in same experiment: 17269, DMSO control AUC in same experiment: 18415), 18000; in [11] (test compound dose 1000 nM, dosing schedule: sequential, osimertinib-only DTP control AUC in same experiment: 15330, DMSO control AUC in same experiment: 21320), 12400; in test [11] (test compound dose 1000 nM, dosing schedule: upfront, osimertinib-only DTP control AUC in same experiment: 20798, DMSO control AUC in same experiment: 21320), 23700; in [12] (test compound dose 1000 nM, dosing schedule: sequential, osimertinib-only DTP control AUC in same experiment: 8624, DMSO control AUC in same experiment: 11834) it was 9480; in test [12] (test compound dose 1000 nM, dosing schedule: upfront, osimertinib-only DTP control AUC in same experiment: 10856, DMSO control AUC in same experiment: 11834), 9420.
